Calls of active or inactive are those of the source. No stated cut-off is given here; in the data, active means activation above about 85%; inactive means the rest.
Target: Peroxisome proliferator-activated receptor gamma (Homo sapiens) (UniProt P37231)
Test: partial agonism at human PPARgamma receptor – cell-based, luciferase reporter, luminescence, primary screen (AID 504452);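 further: Cos-1 cells carrying PPARgamma and a response element luciferase reporter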
Details: cell-based PPARg luciferase reporter, at 5 µM, stronger effect = higher value; activation (% of full agonist control): measured here: relative to full agonist control

Sequence of Peroxisome proliferator-activated receptor gamma (Homo sapiens) (P37231 whole entry, looked up): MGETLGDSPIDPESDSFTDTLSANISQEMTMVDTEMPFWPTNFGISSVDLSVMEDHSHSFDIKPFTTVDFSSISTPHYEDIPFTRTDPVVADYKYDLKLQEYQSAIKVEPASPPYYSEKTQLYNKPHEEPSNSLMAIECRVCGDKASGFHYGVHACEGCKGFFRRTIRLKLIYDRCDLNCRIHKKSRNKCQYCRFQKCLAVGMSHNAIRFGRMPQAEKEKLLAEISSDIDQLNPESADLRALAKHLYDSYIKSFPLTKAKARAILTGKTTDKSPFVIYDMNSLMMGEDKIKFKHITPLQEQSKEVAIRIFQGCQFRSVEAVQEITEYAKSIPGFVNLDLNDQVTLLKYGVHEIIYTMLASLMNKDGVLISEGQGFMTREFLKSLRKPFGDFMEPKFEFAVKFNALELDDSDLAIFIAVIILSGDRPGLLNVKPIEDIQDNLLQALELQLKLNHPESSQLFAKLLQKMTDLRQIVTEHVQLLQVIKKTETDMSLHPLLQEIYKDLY

SMILES | activation (% of full agonist control) | activation (% of partial agonist control)
CC(=O)Nc1cc(C(=O)N2CCC3(CC2)OCCO3)ccc1Sc1ccc(F)cc1 | 37.4% | 82.7% (inactive)
O=C(O)COc1ccccc1/C=C1\C(=O)NC(=O)N(CCC2=CCCCC2)C1=O | 33.7% | 74.6% (inactive)

Source: PubChem BioAssay AID504452 (The Scripps Research Institute Molecular Screening Center, 2011)
